Here are results for 26 compounds from PubChem BioAssay (NCI).

This is part of a sample that, as a whole, favours compounds with a hit. Of some 83,000 tested, about 20% had one in any assay.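 Interpretation: 100, growth as untreated; towards 0, rising growth inhibition; 0, no net growth; 0 to -100, cell death. Compounds scoring below 10 were considered active.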 Values without a mark were called inactive. The source made the active and inactive calls.

Holding throughout (test): NCI-60 one-dose screen, 48 h (100 = growth as untreated, 0 = no growth, -100 = all killed)
Common to all, as to conditions: 10 µM

The test system of assay [1] is SR leukemia.
Assay [2] has as its system RPMI-8226 leukemia.
Assay [3] deals with OVCAR-8 ovarian.
In assay [4] the test system is OVCAR-5 ovarian.
In assay [5] the test system is OVCAR-4 ovarian.
For assay [6], the system named is SK-OV-3 ovarian.
Assay [7] relates to IGROV1 ovarian.
Assay [8] has as its system OVCAR-3 ovarian.
Assay [9] deals with HS 578T breast.
In assay [10] the test system is NCI/ADR-RES ovarian.

Take `O=C1N/C(=N\c2nccs2)S/C1=C\c1cccs1`: the growth was 16.4% in assay [1]; 19.5% in [2]; 31.3% in assay [3]; 49.1% in [4]; 30.9% in assay [5]; 39.3% in assay [6]. The growth was 31.5% in assay [7], 44.2% in [8], 49.9% in assay [9] and -0.769% (active) in assay [10].
Consider `CN(CCO)c1oc(-c2ccccc2)nc1[P+](c1ccccc1)(c1ccccc1)c1ccccc1`, for which the growth in assay [1] is 5.21% (active); in [2], 7.8% (active); in assay [3], 12.3%; in assay [4] it was 16.2%; in assay [5], 15.1%; in assay [6] it was -13.5% (active). Also, the growth in [7] was 6.36% (active); in assay [8] it was -0.969% (active); in assay [9], -11.4% (active); in [10], 96.6%.
With `N#Cc1ccc(-c2nn(-c3ccc(C(=O)O)cc3)cc2CNc2cc(Cl)cc(C(F)(F)F)c2)cc1`, the growth in assay [1] was 1.72% (active); in assay [2], 1.01% (active); in assay [3], 20.1%; in assay [4], 59.8%; in [5], 27.8%; in [6], 55.2%. Besides, the growth was 34.7% in [7], 22% in assay [8], -0.292% (active) in assay [9] and 1.78% (active) in assay [10].
Consider `COc1ccc(-c2cc(C(=O)N=Nc3c(O)[nH]c4ccc(F)cc34)c3ccccc3n2)cc1`, for which the growth in assay [1] was 22.5%; in [2], 72.2%; in assay [3], 59.1%; in [4], 88.5%; in assay [5], 52%; in assay [6], 101%. Further, the growth in assay [7] is 62.3%; in [8] it was 59.1%; in assay [9], 74%; in assay [10] it was 61.9%.
For the compound `O=c1[nH]c2ccc(Cl)cc2cc1CSc1ccc(Nc2nccc(-c3ccc4ccccc4c3)n2)cc1`, the growth in assay [1] is 88%; in assay [2], 69.1%; in assay [3], 9.55% (active); in assay [4], 95%; in [5], -25.7% (active); in [6], 126%. For the same compound, the growth is 99.4% in [7], -1.45% (active) in assay [8], 66.2% in assay [9] and 59.8% in assay [10].
For the compound `O=C(N/C(=C1/OCCN1Cc1ccccc1)[P+](c1ccccc1)(c1ccccc1)c1ccccc1)c1ccccc1`, the growth in [1] is 8.3% (active); in [2] it was 0.374% (active); in assay [3], 16.5%; in assay [4] it was 67.3%; in assay [5], 21.2%; in [6], 23%. The growth was 2.86% (active) in assay [7], -7.02% (active) in assay [8], -2.64% (active) in assay [9] and 97.8% in assay [10].
On to `O=C(CSc1nnc(-c2c[nH]c3ccccc23)n1-c1ccccc1)c1ccc(Cl)cc1`, for which the growth in assay [1] was 92.4%; in [2], 83.2%; in [3], 24.5%; in [4], 90.7%; in assay [5], 14.9%; in assay [6], 72.1%. In addition, the growth was 51.4% in assay [7], 73.9% in assay [8], 33.2% in assay [9] and 5.85% (active) in assay [10].
Consider `CC(=O)OC[C@@]1(C)C2CC[C@]3(C)C(CC=C4C5CC(C)(C)CC[C@]5(C(=O)Nc5ccccc5)CC[C@]43C)[C@@]2(C)C[C@@H](OC(C)=O)[C@@H]1OC(C)=O` (stereo not given in full), for which the growth in assay [1] is 17%; in [2] it was 10.7%; in assay [3], 32.7%; in [4] it was 81.4%; in assay [5], 33.4%; in [6], 45.2%. Moreover, the growth in assay [7] is 45.1%; in assay [8] it was 38.9%; in assay [9] it was 52.3%; in assay [10] it was 31.2%.
In the case of `OCc1[nH]nc2cc(Nc3ncc4ccc(Br)c(OC5CCC(O)CC5)c4n3)ccc12` (stereo not given), the growth in assay [1] is 3.06% (active); in [2], 3.2% (active); in assay [3], 8.63% (active); in [4], -17.9% (active); in assay [5] it was 4.77% (active); in assay [6] it was 13.7%. The growth was -12.4% (active) in assay [7], 2.95% (active) in assay [8], -28.5% (active) in [9] and -3.04% (active) in assay [10].
Turning to `OCCCNc1oc(-c2ccccc2)nc1[P+](c1ccccc1)(c1ccccc1)c1ccccc1`, the growth in assay [1] is 1.71% (active); in assay [2] it was 4.55% (active); in assay [3], 8.02% (active); in [4] it was 26.2%; in [5], 16.6%; in assay [6], -4.9% (active). Besides, the growth was -19.4% (active) in [7], -8.66% (active) in assay [8], -13.3% (active) in assay [9] and 95% in [10].
With `Nc1nc(Nc2ccc(Cl)cc2)nn1Cc1cccc(Br)c1`, the growth in assay [1] is 30.6%; in [2], 29.1%; in assay [3] it was 54.9%; in assay [4] it was 49.7%; in assay [5] it was 46.8%; in assay [6], 47.2%. The growth was 13% in assay [7], 47.7% in assay [8], 18.2% in assay [9] and 25.7% in [10].
Turning to `CC(=O)NS(=O)(=O)c1ccc(NC(=O)CSC2=NC(c3ccccc3)C(C(C)=O)=C(C)N2)cc1` (stereo not given), the growth in [1] was 101%; in assay [2] it was 96%; in assay [3] it was 115%; in [4], 104%; in assay [5], 113%; in [6], 100%. Also, the growth in assay [7] is 108%; in assay [8], 133%; in assay [9] it was 107%; in assay [10], 99.6%.
For `CN1CCN(c2ccc(C(=O)/C=C/c3cc(C(F)(F)F)ccc3Cl)cc2)CC1`, the growth in assay [1] is 1.37% (active); in assay [2], 3.72% (active); in assay [3] it was -51.5% (active); in [4], -91% (active); in assay [5] it was -36.5% (active); in assay [6], 6.75% (active). The growth was -82.7% (active) in [7], -37.7% (active) in assay [8], 3.68% (active) in assay [9] and -56.9% (active) in assay [10].
Turning to `Nc1cc(-c2cccc(C(=O)NCc3ccc4c(c3)OCO4)c2)ccn1`, the growth was 76.1% in assay [1]; 80.6% in [2]; 103% in assay [3]; 121% in assay [4]; 90.1% in assay [5]; 107% in assay [6]. The growth was 112% in [7], 98.5% in [8], 94.4% in assay [9] and 88.5% in assay [10].
For `COc1cc(C2CC(c3ccc(C)cc3)=Nc3c(N)nc(N)nc3N2)ccc1Oc1nc(Nc2ccc(F)cc2)nc(N(C)C)n1` (stereo not given), the growth in assay [1] is 0.613% (active); in assay [2] it was 22.3%; in [3], 61.2%; in assay [4], 99.6%; in assay [5], 50.9%; in assay [6] it was 100%. For the same compound, the growth in assay [7] is 53.8%; in assay [8], 56.2%; in assay [9], 57.6%; in assay [10], 51.7%.
Regarding `Cc1cc(C)nc(NS(=O)(=O)c2ccc(N/C(N)=N/c3nccc(-c4cccs4)n3)cc2)n1`, the growth in assay [1] is 92.3%; in assay [2], 87%; in assay [3], 101%; in [4], 107%; in assay [5] it was 93.6%; in assay [6], 84.4%. In addition, the growth in assay [7] was 72.6%; in assay [8] it was 107%; in assay [9], 77.7%; in assay [10] it was 101%.
Regarding `COc1cc(/C=C/C(=O)c2ccc(C(F)(F)F)cc2)ccc1Oc1nc(Nc2ccc(F)cc2)nc(N(C)C)n1`, the growth in [1] is 30.4%; in [2] it was 13.5%; in assay [3], 85%; in assay [4], 92.7%; in assay [5], 69.8%; in assay [6], 103%. Moreover, the growth is 91.4% in [7], 79.6% in assay [8], 91.6% in assay [9] and 66.7% in [10].
Take `Cc1ccc(/C(N)=N/c2sc(-c3ccccc3)nc2-c2ccccc2)cc1`: the growth is 63.1% in assay [1]; 59.9% in assay [2]; 91.4% in assay [3]; 84.1% in assay [4]; 72% in [5]; 87.1% in assay [6]. Also, the growth was 94.3% in [7], 84.7% in [8], 95% in assay [9] and 89.9% in [10].
`COc1ccc(C(=O)NC(=S)N2CCN(c3ncnc4c3cnn4-c3ccccc3)CC2)cc1`: the growth in [1] was 12.3%; in assay [2], 72.6%; in assay [3], 51.3%; in [4], 79.3%; in assay [5], 54.1%; in [6], 7.3% (active). In addition, the growth in assay [7] is 66.4%; in assay [8], 83.1%; in assay [9] it was 51%; in [10], 61.7%.
For the compound `Nc1nnc(-c2c[nH]c3ccc(F)cc23)c(-c2c[nH]c3ncccc23)n1`, the growth in assay [1] is 20.6%; in assay [2], 60.3%; in assay [3] it was 46.7%; in assay [4], 78.8%; in assay [5] it was 81.4%; in assay [6], 92%. Besides, the growth is 33.5% in [7], 59.3% in assay [8], 29.1% in [9] and 101% in assay [10].
In the case of `CN1C(=O)N(C)C2SC(N/N=C/C=C/c3ccccc3)=NC21` (stereo not given), the growth was 13.2% in assay [1]; 77.1% in assay [2]; 93.1% in assay [3]; 92.8% in assay [4]; 72.4% in assay [5]; 98.4% in [6]. The growth is 68.5% in [7], 28.8% in assay [8], 89.7% in [9] and 73.9% in [10].
Take `O=c1oc2ccccc2cc1-c1csc(N=Nc2c(O)[nH]c3ccc(Br)cc23)n1`: the growth in assay [1] was 97.1%; in assay [2] it was 99.7%; in assay [3], 79.1%; in [4], 98.9%; in assay [5], 87.2%; in [6], 91.9%. For the same compound, the growth was 79.5% in assay [7], 89.7% in [8], 33.7% in [9] and 76.2% in assay [10].
On to `Clc1ccc2c(N/N=C/c3c[nH]c4ccc(Br)cc34)ccnc2c1`, for which the growth in assay [1] was -45.6% (active); in [2], -42.1% (active); in assay [3], -64.6% (active); in assay [4] it was -66.5% (active); in assay [5], -78.6% (active); in [6], -84.7% (active). Further, the growth in assay [7] is -41.2% (active); in [8], -82.8% (active); in assay [9], -58.5% (active); in assay [10], -77.5% (active).
Take `COc1cccc(/C=C2\N=C(C)N(CCc3ccc(S(N)(=O)=O)cc3)C2=O)c1`: the growth in [1] was 82.1%; in assay [2], 97.2%; in [3], 102%; in assay [4], 99.8%; in assay [5], 104%; in assay [6] it was 112%. The growth in assay [7] was 103%; in [8] it was 113%; in assay [9], 98.6%; in [10] it was 104%.
For `O=C1CCC(N2Cc3cc(CC(=O)Nc4ccc(N5CCCCC5)cc4)ccc3C2=O)C(=O)N1` (stereo not given), the growth in [1] was 77.2%; in assay [2], 66.4%; in assay [3], 20.9%; in assay [4], 70.5%; in assay [5], 31.1%; in assay [6], 61%. For the same compound, the growth in assay [7] was 31.8%; in [8] it was 53.9%; in [9], 27.4%; in assay [10] it was 25.2%.
Take `O=c1cc(-c2ccccc2)oc2cc(OCCCNCc3ccccc3)cc(O)c12`: the growth in assay [1] is -24.8% (active); in [2] it was -26.8% (active); in assay [3] it was -90.5% (active); in assay [4] it was 75.5%; in [5], -16.2% (active); in assay [6] it was 30.1%. In addition, the growth was 9.54% (active) in assay [7], 16.2% in [8], -4.99% (active) in [9] and -77.9% (active) in assay [10].
